Measured values taken from the supplement of paper PMC11732987, “Enantioselective OTUD7B fragment discovery through chemoproteomics screening and high-throughput optimisation” (Communications Chemistry, 2025).

What was measured:
Assay in all cases: log2 ratio of Biotin-Ahx-Ub-VS probe labelling (fragment/DMSO); higher = less target engagement (more negative = stronger competition), active = hit call of the paper (q ≤ 0.05, log2 ratio ≤ -1)
Details in all cases: compound concentration: 200 uM; treatment time: 3 h
[1] = target: USP9X (UniProt Q93008)
How it was run: (§1)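 Using Biotin-Ahx-Ub-VS at 0.5 µM final for 1 h, DUBs were labelled in HEK293T lysate (495 µg per sample) that had first been treated in triplicate with fragment at 200 µM or vehicle for 3 h. NeutrAvidin enrichment, LysC and trypsin digestion and diaPASEF LC-MS/MS followed. Spectronaut label-free quantities were global-median-normalised. Values are average log2 fragment/vehicle ratios by unpaired t-test, using proteins with ≥2 unique peptides.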

[2] = target: UniProt O00487
How it was run: as §1

[3] = target: UniProt O00507
How it was run: as §1

[4] = target: UniProt P51784
How it was run: as §1

[5] = target: T1, UniProt Q5T2D3
T1 sequence (whole entry): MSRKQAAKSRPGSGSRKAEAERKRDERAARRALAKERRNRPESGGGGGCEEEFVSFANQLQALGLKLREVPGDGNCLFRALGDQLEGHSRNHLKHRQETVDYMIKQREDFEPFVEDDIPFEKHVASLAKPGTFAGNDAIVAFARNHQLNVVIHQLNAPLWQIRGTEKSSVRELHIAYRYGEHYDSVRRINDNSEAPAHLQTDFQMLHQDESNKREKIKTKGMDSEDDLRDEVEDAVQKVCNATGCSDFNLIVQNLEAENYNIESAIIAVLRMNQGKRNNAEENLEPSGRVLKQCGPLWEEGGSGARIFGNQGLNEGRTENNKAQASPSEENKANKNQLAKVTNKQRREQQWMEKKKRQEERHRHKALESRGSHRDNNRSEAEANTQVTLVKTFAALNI
How it was run: as §1

[6] = target: T2, UniProt Q8TE49
T2 sequence (whole entry): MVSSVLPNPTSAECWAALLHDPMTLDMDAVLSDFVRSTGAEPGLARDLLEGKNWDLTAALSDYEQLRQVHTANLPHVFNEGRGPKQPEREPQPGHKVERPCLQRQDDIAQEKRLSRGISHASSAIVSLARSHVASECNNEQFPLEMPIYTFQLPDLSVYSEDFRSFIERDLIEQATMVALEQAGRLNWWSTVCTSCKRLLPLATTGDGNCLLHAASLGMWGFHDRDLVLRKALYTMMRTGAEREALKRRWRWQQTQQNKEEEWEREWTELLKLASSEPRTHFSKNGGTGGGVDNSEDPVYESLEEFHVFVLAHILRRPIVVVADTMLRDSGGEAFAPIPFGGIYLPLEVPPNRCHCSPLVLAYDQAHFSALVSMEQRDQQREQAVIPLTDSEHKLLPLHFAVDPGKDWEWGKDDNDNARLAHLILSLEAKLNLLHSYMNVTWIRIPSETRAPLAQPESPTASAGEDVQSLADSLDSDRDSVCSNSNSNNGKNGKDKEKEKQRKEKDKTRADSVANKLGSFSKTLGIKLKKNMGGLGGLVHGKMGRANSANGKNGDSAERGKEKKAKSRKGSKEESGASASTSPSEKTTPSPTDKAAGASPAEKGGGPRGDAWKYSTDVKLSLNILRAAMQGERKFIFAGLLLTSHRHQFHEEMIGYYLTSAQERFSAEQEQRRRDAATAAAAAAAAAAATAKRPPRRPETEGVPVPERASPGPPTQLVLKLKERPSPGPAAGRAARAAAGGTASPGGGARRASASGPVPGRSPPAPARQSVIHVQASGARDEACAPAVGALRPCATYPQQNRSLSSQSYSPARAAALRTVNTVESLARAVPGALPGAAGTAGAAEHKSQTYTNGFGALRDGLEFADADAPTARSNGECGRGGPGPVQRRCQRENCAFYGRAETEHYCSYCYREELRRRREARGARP
How it was run: as §1

[7] = target: T3, UniProt Q9P2H5
T3 sequence (whole entry): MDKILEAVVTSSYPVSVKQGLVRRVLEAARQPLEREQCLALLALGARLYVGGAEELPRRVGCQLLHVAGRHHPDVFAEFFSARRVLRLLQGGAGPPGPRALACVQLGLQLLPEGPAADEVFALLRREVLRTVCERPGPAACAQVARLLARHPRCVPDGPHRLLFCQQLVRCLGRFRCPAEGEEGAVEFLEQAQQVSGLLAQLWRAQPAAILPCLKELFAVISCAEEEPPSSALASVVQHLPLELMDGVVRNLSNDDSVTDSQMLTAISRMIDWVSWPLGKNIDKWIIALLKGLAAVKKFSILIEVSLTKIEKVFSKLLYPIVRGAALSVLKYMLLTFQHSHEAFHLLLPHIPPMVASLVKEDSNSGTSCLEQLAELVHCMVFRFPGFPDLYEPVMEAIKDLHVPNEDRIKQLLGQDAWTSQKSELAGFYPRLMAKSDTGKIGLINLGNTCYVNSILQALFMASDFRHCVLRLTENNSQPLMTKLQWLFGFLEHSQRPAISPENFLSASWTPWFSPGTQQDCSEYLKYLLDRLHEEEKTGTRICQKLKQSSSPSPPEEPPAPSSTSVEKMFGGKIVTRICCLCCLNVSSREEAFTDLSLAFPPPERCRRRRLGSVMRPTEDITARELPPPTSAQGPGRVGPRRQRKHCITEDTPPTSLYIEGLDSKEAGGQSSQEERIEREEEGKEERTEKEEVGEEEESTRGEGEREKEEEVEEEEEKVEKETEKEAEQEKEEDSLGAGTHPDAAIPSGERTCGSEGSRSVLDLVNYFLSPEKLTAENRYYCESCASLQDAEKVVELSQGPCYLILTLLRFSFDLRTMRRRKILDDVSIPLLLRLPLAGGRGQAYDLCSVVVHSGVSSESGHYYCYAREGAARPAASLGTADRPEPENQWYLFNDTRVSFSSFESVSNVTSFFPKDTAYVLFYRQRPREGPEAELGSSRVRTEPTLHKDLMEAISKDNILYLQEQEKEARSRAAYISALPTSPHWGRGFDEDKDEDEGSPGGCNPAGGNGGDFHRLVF
How it was run: as §1

[8] = target: T4, UniProt Q9UGI0
T4 sequence (whole entry): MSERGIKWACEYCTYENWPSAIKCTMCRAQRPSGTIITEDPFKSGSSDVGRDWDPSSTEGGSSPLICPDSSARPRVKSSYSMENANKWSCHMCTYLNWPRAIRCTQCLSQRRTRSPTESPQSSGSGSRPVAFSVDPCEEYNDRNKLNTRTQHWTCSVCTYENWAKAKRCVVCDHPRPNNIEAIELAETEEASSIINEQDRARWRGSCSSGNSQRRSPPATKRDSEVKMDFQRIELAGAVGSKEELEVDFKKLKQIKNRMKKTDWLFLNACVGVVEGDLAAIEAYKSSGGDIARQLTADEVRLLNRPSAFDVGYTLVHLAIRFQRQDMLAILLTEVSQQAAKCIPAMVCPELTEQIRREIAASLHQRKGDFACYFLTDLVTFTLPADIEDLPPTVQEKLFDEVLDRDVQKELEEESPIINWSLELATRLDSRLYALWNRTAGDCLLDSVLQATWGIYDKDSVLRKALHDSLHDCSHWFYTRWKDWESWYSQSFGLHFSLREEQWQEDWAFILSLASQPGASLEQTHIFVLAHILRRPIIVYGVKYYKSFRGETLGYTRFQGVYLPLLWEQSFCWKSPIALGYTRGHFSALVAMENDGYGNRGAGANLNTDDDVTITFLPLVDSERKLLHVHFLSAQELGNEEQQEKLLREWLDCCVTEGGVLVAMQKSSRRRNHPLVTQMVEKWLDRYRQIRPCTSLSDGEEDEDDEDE
How it was run: as §1

[9] = target: T5, YOD1 (UniProt Q5VVQ6)
T5 sequence (whole entry): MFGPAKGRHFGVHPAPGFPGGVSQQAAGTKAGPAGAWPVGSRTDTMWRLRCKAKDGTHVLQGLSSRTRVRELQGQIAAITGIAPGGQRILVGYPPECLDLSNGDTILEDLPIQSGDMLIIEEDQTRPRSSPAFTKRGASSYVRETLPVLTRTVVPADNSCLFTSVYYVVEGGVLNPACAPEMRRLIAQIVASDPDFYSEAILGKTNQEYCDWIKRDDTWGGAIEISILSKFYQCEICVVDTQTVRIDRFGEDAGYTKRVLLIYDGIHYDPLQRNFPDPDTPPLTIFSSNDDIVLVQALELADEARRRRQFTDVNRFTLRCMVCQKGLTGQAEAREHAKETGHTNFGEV
How it was run: as §1

Measured: log2 ratio of Biotin-Ahx-Ub-VS probe labelling

Sequence of UniProt O00487 (O00487 whole entry): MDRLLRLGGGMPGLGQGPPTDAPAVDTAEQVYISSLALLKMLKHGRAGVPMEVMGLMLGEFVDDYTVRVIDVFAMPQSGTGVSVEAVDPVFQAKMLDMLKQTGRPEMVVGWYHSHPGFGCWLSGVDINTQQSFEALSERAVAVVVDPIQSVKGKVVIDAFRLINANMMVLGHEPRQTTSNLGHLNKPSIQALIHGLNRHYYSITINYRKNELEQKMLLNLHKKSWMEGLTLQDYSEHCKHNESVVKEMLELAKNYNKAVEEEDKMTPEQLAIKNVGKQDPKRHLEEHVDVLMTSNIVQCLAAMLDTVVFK
Sequence of UniProt O00507 (O00507 whole entry): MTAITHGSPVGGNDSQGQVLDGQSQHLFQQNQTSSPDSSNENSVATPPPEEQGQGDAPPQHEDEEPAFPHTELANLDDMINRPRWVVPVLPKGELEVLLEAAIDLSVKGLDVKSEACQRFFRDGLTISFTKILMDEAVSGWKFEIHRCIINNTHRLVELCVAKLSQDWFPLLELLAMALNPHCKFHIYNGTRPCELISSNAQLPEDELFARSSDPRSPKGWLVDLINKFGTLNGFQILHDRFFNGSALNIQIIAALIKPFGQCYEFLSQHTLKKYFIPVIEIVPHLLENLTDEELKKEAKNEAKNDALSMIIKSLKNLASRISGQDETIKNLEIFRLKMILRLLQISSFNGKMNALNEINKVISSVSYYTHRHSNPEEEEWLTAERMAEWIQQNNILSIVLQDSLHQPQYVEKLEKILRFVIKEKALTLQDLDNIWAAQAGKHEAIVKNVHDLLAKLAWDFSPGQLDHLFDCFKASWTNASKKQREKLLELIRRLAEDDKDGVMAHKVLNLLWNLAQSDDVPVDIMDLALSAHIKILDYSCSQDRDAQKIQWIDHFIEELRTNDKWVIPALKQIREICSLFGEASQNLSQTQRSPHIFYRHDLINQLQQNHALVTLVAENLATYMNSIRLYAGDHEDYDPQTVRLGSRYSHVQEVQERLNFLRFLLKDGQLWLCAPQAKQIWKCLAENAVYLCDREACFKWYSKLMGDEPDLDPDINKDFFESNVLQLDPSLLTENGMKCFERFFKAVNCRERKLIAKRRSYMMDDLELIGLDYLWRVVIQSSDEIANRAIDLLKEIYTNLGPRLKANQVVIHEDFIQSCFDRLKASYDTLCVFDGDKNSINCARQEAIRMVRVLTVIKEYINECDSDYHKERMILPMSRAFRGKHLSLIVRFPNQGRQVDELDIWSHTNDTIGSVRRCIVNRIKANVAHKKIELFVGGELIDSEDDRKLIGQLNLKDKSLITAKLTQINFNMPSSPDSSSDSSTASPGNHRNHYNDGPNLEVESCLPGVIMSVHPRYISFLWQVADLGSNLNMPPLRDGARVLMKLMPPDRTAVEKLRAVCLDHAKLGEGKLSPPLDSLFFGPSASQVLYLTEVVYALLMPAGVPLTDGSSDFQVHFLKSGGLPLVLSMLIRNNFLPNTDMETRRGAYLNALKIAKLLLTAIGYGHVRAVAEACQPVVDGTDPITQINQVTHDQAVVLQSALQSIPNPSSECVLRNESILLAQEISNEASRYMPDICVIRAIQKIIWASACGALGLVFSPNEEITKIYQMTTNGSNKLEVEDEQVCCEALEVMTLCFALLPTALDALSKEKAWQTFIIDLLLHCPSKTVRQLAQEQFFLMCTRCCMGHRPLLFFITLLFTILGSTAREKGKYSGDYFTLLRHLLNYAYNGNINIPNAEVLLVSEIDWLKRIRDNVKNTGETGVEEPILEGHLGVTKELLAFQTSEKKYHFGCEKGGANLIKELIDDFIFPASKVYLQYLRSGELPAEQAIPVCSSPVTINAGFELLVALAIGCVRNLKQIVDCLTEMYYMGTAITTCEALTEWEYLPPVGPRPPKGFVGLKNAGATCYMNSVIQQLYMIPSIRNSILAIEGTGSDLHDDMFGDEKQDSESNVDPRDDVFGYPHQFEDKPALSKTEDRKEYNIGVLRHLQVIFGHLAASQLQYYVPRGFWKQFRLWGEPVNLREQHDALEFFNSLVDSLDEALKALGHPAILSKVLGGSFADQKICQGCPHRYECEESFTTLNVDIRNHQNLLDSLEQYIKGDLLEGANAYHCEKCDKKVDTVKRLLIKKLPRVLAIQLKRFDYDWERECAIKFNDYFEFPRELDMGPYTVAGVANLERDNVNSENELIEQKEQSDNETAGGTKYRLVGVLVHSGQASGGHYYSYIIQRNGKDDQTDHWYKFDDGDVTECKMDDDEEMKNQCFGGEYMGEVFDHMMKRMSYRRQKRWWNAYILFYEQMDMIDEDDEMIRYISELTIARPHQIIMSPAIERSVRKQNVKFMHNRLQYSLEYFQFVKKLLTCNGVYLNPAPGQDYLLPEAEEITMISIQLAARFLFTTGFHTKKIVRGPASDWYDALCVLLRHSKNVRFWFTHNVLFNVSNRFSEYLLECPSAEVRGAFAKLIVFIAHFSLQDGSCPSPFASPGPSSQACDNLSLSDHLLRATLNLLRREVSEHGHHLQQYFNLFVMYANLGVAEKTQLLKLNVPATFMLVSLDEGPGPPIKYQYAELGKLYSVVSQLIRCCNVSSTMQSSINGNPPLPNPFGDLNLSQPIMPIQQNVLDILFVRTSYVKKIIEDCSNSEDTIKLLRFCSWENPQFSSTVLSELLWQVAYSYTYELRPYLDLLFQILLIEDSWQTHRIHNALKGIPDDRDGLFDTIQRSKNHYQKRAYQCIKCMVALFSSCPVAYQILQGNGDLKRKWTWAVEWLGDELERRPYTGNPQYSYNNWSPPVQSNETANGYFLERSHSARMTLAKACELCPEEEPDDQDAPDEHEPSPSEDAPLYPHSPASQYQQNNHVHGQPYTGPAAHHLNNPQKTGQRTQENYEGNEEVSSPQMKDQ
Sequence of UniProt P51784 (P51784 whole entry): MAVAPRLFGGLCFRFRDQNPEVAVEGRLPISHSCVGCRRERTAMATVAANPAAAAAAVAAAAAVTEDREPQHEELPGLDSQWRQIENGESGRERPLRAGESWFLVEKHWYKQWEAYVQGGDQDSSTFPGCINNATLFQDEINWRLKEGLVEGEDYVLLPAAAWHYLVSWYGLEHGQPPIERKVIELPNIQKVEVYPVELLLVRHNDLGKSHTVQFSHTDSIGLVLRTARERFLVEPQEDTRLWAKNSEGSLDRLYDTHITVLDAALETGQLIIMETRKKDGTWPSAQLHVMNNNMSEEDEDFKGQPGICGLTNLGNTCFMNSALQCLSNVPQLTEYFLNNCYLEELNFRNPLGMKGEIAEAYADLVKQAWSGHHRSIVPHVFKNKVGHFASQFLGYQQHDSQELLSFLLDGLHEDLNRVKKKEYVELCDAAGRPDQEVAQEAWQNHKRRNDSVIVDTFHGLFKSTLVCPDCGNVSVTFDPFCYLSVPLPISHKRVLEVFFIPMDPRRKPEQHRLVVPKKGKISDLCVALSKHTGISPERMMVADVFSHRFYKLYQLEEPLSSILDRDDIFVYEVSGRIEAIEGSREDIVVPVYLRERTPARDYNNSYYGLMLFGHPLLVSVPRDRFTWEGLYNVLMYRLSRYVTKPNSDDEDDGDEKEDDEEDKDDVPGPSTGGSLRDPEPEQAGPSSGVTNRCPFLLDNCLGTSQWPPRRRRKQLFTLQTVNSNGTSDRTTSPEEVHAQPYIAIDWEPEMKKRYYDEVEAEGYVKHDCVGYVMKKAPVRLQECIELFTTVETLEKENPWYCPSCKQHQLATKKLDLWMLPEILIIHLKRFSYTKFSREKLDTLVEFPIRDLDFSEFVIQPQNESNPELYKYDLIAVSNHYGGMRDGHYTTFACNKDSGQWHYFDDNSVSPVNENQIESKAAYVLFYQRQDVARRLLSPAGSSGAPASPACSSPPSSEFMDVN

Cc1cc(C2CCCN2C(=O)CCl)nn1C.Cl (centres undefined)
inactive: [1] -0.131 | [2] -0.229 | [3] -0.0169 | [4] -0.386 | [5] -0.106 | [6] -0.432 | [7] -0.247 | [8] 0.115 | [9] -0.199
